Drawing on PubChem BioAssay (NCI), this text covers growth for eleven compounds.

What all share (experiment): NCI-60 one-dose screen, 48 h (100 = growth as untreated, 0 = no growth, -100 = all killed)
Test [1] deals with EKVX NSCLC. Conditions: 10 µM.
Test [2] concerns SN12C renal. To be noted: 10 µM.
In test [3] the test system is UO-31 renal. To be noted: 10 µM.
Test [4] relates to TK-10 renal. Conditions: 10 µM unless noted.
Test [5] has as its system ACHN renal. Conditions: 10 µM.
The subject of test [6] is CAKI-1 renal. To be noted: 10 µM.
Test [7] concerns A498 renal. Conditions: 10 µM.
Test [8] concerns CCRF-CEM leukemia. Conditions: 10 µM.
For test [9], the system named is MOLT-4 leukemia. Conditions: 10 µM.
For test [10], the system named is SR leukemia. Conditions: 10 µM.
Test [11] relates to RPMI-8226 leukemia. To be noted: 10 µM.
The test system of test [12] is OVCAR-8 ovarian. Conditions: 10 µM.
The subject of test [13] is OVCAR-5 ovarian. Conditions: 10 µM.
In test [14] the test system is OVCAR-4 ovarian. Conditions: 10 µM.
Test [15] relates to SK-OV-3 ovarian. Conditions: 10 µM.
Test [16] deals with IGROV1 ovarian. Conditions: 10 µM.
Test [17] relates to OVCAR-3 ovarian. To be noted: 10 µM.
The subject of test [18] is HS 578T breast. Conditions: 10 µM.
For test [19], the system named is NCI/ADR-RES ovarian. To be noted: 10 µM.
The test system of test [20] is SK-MEL-2 melanoma. To be noted: 10 µM.

Structures are written as SMILES. About 83,000 compounds went through this panel and 20% of them were active in at least one assay; those are over-represented in the sample as a whole.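 Activity criterion: percent growth below 10, measured after cells in 96-well plates were exposed to a single compound concentration for 48 hours.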 Values without a mark were called inactive. Activity calls are given as the source filed them.

For `N#Cc1c(N)sc(=S)c2c1CCCC2`, the growth in [1] is 107%; in [2], 105%; in [3], 91.6%; in test [4] it was 116%; in test [5], 103%; in test [6], 98.5%. Besides, the growth in test [7] was 113%; in [8], 101%; in [9] it was 95.4%; in [10] it was 93.6%; in test [11], 95.1%; in [12] it was 103%. For the same compound, the growth was 108% in test [13]; 102% in [14]; 103% in test [15]; 116% in test [16]; 113% in test [17]; 104% in test [18]. For the same compound, the growth in [19] is 104%.
Consider `C=CC(=O)OCCCCCCCC`, for which the growth in [1] was 111%; in test [2] it was 103%; in test [3], 88.4%; in [4], 140%; in [5], 101%; in test [6], 97.6%. Moreover, the growth is 89.8% in [7]; 83% in test [8]; 89.9% in [9]; 82.6% in [10]; 104% in test [11]; 105% in test [12]. Further, the growth in [13] is 101%; in test [14] it was 109%; in test [15], 108%; in test [16], 114%; in test [17], 103%; in test [18] it was 109%. In test [19], the growth is 105%.
On to `Nc1ccccc1SC(CC(=O)c1ccccc1)c1c(Cl)cccc1Cl` (stereo unspecified), for which the growth was 91.6% in test [20]; 62.9% in [2]; 58.1% in test [3]; 69.4% in [5]; 76.9% in test [6]; 79.1% in test [7]. The growth in [9] is 17.2%; in [12] it was 68.7%; in test [13], 89.6%; in test [14] it was 66%; in test [15] it was 73.3%; in [16], 62.7%. Moreover, the values for the growth in test [17], in test [18] and in [19] were 46.5%, 84.9% and 69.2%, respectively.
`COc1cc([C@@H]2c3cc4c(cc3[C@H](O)[C@H]3COC(=O)[C@H]23)OCO4)cc(OC)c1OC`: the growth is 38.8% in [1]; 32.9% in test [2]; 48.2% in test [3]; 51.4% in test [4]; 34.6% in test [5]; 26.9% in [6]. Also, the growth in [7] was -10.2% (active); in test [8], 6.58% (active); in test [9], -6.06% (active); in test [10] it was -1.68% (active); in test [11] it was 29.7%; in test [12] it was 12.9%. Besides, the growth in test [13] is 40%; in [14], 26.9%; in [15] it was 24.4%; in test [16], 31.6%; in test [17], -42.8% (active); in test [18], 26.9%. Moreover, the growth in [19] is 4.7% (active).
Regarding `NC(CSC(c1ccccc1)(c1ccccc1)c1ccccc1)C(=O)O` (stereo unspecified), the growth in test [20] was -15.7% (active); in [2], 53.6%; in test [3] it was 54.3%; in test [4], 59.3%; in [7], 48.5%; in [8], 9.95% (active). Also, the growth in test [9] is 38.4%; in [10], 15.3%; in [11], 4.13% (active); in [12], 22.6%; in test [13], 41.8%; in test [14], 74.6%. In addition, the growth in [15] is 17%; in test [16] it was 63.3%; in [17], 15.9%; in test [19] it was 93%.
For `NC(C(=O)O)c1ccc([N+](=O)[O-])cc1` (stereo unspecified), the growth was 98% in test [1]; 91.6% in test [2]; 78.2% in [3]; 156% in test [4]; 98.1% in test [5]; 99.5% in test [6]. Moreover, the growth was 107% in test [7]; 98.5% in test [8]; 105% in test [9]; 113% in test [10]; 116% in [11]; 112% in [12]. Besides, the growth in [13] was 92.2%; in test [14], 107%; in test [15], 96.4%; in test [16], 109%; in test [17] it was 107%; in test [18], 117%. In test [19], the growth was 105%.
Turning to `O=C(O)CNC(=O)c1ccccc1`, the growth in test [1] is 93.4%.
Take `CCOC(=O)C/C(C)=N\O`: the growth in [20] is 107%; in test [2], 98.6%; in test [3], 81.6%; in [4] it was 93.4%; in test [6], 92.8%; in test [7], 111%. In addition, the growth in test [9] is 95.2%; in test [10] it was 104%; in test [11], 104%; in test [12], 109%; in [13] it was 106%; in test [15], 103%. The growth is 101% in test [16], 99.9% in test [17], 101% in test [18] and 96.6% in [19].
In the case of `O=[N+]([O-])c1ccc(Sc2ccncn2)c([N+](=O)[O-])c1`, the growth in [1] was 105%; in test [2], 51.3%; in test [3], 51.1%; in test [4], 34.3%; in test [5], 37.2%; in [6] it was 39.7%. The growth in test [7] is 127%; in test [8], 41.2%; in [10], 30.6%; in test [11], 40%; in [12] it was 102%; in [13], 96.3%. In addition, the growth was 42.9% in test [14]; 102% in test [15]; 83% in [16]; 63.7% in test [17]; 92.6% in test [18]; 58% in [19].
Take `COC(=O)Nc1nc2ccc(C(=O)c3cccs3)cc2[nH]1`: the growth in test [1] was 37.8%; in [2], 29.6%; in [3], 48.8%; in test [4] it was 61.6%; in [6], 19.8%; in [7], -1.63% (active). Moreover, the growth in test [8] is 6.93% (active); in test [9], -13.6% (active); in [10], -4.93% (active); in test [11], 28.7%; in test [12], 13.1%; in test [13], 42.4%. The growth was 36.3% in [14]; 13.3% in test [15]; 39.1% in [16]; -7.19% (active) in [17]; 20.9% in test [18]; -20.4% (active) in [19].
Turning to `CC(=O)Nc1cccc(NC(C)=O)n1`, the growth in test [1] was 104%; in test [2], 99.7%; in test [3], 99.4%; in test [4], 111%; in test [5], 105%; in [6], 126%. Besides, the growth in test [7] was 100%; in test [8], 90.3%; in test [9] it was 111%; in test [10] it was 123%; in test [12], 105%; in [13] it was 143%. In addition, the growth in test [14] was 112%; in test [17], 112%; in test [18], 102%; in test [19], 131%.
